Test results published in PubChem BioAssay (Tox21).
Several values for one entry are separate records, joined by “and”; a condition that tells them apart may be missing. Equal entries are not always repeated. Records with an inconclusive call do not appear. A structure can be active in one record and inactive in another. Activity calls are given as the source filed them. Unless noted, the call rests on the fitted dose curve; in most records, active means well fitted curve in the direction sought with a large enough effect in the repeat runs; inconclusive means weak or mixed curves; inactive means no such curve, though single readings can be large; an effect the other way counts as inactive or inconclusive.

Tests used:
[1] = biological target: Retinoic acid receptor RXR-alpha (Homo sapiens) (UniProt P19793); assay: qHTS assay to identify small molecule agonists of the RXR signaling pathway (AID 1159527; calls by dose curve; further: nearly all actives have a fitted effect of over 35% in size; further: potency means the concentration at half of the fitted maximal effect)
Chain of Retinoic acid receptor RXR-alpha (Homo sapiens) (P19793 whole entry, looked up): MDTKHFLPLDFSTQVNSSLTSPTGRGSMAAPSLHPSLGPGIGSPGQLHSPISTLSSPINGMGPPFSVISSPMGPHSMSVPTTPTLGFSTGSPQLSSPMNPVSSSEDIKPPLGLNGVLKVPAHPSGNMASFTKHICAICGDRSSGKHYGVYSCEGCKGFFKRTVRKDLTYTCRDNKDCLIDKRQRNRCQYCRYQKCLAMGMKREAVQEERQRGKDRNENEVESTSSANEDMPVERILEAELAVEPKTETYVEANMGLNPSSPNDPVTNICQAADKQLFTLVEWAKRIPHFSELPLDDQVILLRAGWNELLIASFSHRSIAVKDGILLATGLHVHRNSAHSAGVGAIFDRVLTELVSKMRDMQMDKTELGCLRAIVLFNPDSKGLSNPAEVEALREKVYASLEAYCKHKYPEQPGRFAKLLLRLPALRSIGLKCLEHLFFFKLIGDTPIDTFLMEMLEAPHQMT
Outline: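 GeneBLAzer RXR-alpha-UAS-bla HEK 293T cells in medium with 2% charcoal-stripped FBS, pre-incubated 5 hr at 37 C, then exposed to compounds 16 hr. Beta-lactamase reporter read by FRET substrate, 2 hr room temperature, 460/530 nm emission.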

[2] = qHTS assay to identify small molecule agonists of the RXR signaling pathway - cell viability counter screen (AID 1159529); further: series mostly up to about 77 µM; nearly all actives have a fitted effect of over 50% in size
Outline: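 RXR-alpha-UAS-bla HEK 293T cells in medium with 2% charcoal-stripped FBS were preincubated 5 hr, then exposed to compounds for 16 hr at 37 C. Viability was read as CellTiter-Glo luminescence after 30 min at room temperature.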

[3] = qHTS assay to identify small molecule antagonists of the retinoid acid receptor (RAR) signaling pathway - cell viability counter screen (AID 1159551); further: nearly all actives have a fitted effect of over 35% in size
Outline: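 Measured by luminescent ATP detection, viability reflects C3RL4 cells treated 6 h at 37 C with test chemicals in the presence of 1 uM (final) retinol.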

[4] = qHTS assay to identify small molecule antagonists of the retinoic acid receptor (RAR) signaling pathway (AID 1159552; further: nearly all actives have a fitted effect of over 50% in size)
Outline: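 RARE-luc C3RL4 cells; cpds + 1 uM (final) retinol, 6 hr, 37 C/5% CO2; luciferase reagent, 30 min RT, luminescence readout. Inhibitors of retinol-driven signal scored.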

[5] = qHTS assay to identify small molecule agonists of the retinoic acid receptor (RAR) signaling pathway (AID 1159553); further: potency means the concentration at half of the fitted maximal effect
Outline: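 6 hr compound exposure (DMSO vehicle) of overnight-plated C3RL4 RARE-luc cells at 37 C; luminescence quantified after 30 min RT with luciferase reagent.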

Measured: Potency

Nc1ccc(Cl)cc1Cl
inactive: all assays above

O=S(=O)(O)c1ccc(O)cc1
inactive: all assays above

COc1ccccc1/C=C/C=O
inactive: [1] | [2] | [3]

Cc1ccc2c(n1)Oc1ccc(C(C)C(=O)OCC(=O)N(C)C)cc1C2 (configuration not stated)
active: [5] 10.6 µM and 8.41 µM
inactive: all other assays above

Nc1ccc(S(=O)(=O)Nc2cnc3ccccc3n2)cc1
inactive: [1] | [2] | [3]

CC(C)Oc1ccc2c(=O)c(-c3ccccc3)coc2c1
active: [5] 0.335 µM
inactive: all other assays above

C=C(C)C(=O)OCCOC(=O)C(=C)C
inactive: all assays above

Clc1nc(Cl)c(Cl)c(Cl)c1Cl
inactive: all assays above

NNc1ccc(C(=O)O)cc1
active: [1] 49.5 µM | [5] 43.9 nM and 24.6 µM
inactive: all other assays above

CCC(C)OC(=O)c1ccc(O)cc1 (configuration not stated)
active: [5] 61.1 µM
inactive: all other assays above

c1ccc2cc(Nc3ccc(Nc4ccc5ccccc5c4)cc3)ccc2c1
inactive: all assays above

CCCCC/C=C/C=C/C=O
inactive: [1] | [2] | [3]

CC(=O)CC/C=C(\C)CCC=C(C)C
inactive: [1] | [2] | [3]

C/C=C/C(=O)O
inactive: all assays above

CC(CCC(=O)O)(c1ccc(O)cc1)c1ccc(O)cc1
inactive: all assays above

CC(C)=CCC/C(C)=C\CO
inactive: [1] | [2] | [3]

COc1ccc(OC)c(C(O)CNC(=O)CN)c1 (configuration not stated)
inactive: all assays above

CCCCC(CC)COCC1CO1 (configuration not stated)
inactive: all assays above

C=CC(C)(CCC=C(C)C)OC(C)=O (configuration not stated)
inactive: all assays above

CCCCNS(=O)(=O)c1ccccc1
inactive: all assays above

OC(CCl)CCl
inactive: [1] | [2] | [3]

CCCCOCCOCCO
inactive: all assays above

COc1c(Cl)c(Cl)c(Cl)c(Cl)c1Cl
inactive: [1] | [2] | [3]

CC(=O)C1(C)CC2=C(CCCC2(C)C)CC1C (configuration not stated)
inactive: all assays above

c1ccncc1
inactive: all assays above

CC(C)OB(OC(C)C)OC(C)C
inactive: [1] | [2] | [3]

CC1=CCC(C(C)(C)O)CC1 (configuration not stated)
inactive: [1] | [2] | [3]

CCCCC(CC)COC(=O)c1ccc(N(C)C)cc1 (configuration not stated)
inactive: all assays above

C[Si](C)(C)O[Si](C)(C)C
inactive: all assays above

COC(=O)Nc1nc2ccc(S(=O)c3ccccc3)cc2[nH]1 (configuration not stated)
inactive: [1] | [2] | [3]

c1ccc2c(c1)c1cccc3ccc4cccc2c4c31
43.4 µM (active) and inactive: [1]
inactive: [2] | [3]

CC1=CC2C3CC(C=C3C)C2C1 (configuration not stated)
inactive: [1] | [2] | [3]

CCC(C)(O)CCCC(C)C (configuration not stated)
inactive: all assays above

O=C=Nc1ccc(Cc2ccc(N=C=O)cc2)cc1
inactive: all assays above

O=Cc1ccccc1O
inactive: all assays above

O=[N+]([O-])c1ccc2c(c1)Cc1ccccc1-2
inactive: all assays above

O=CCCCC=O
inactive: [1] | [2] | [3]

Cc1c(C(N)=O)cc([N+](=O)[O-])cc1[N+](=O)[O-]
inactive: [1] | [2] | [3]

Cc1cccc([N+](=O)[O-])c1C
inactive: all assays above

CCCCCCCCCCCO
inactive and 3.89 µM (active): [1]
inactive: all other assays above

O=C(OCc1ccccc1)c1ccccc1O
active: [5] 9.62 µM
inactive: all other assays above
